In PubChem BioAssay (NCI):
The panel holds about 83,000 compounds, 20% with a hit somewhere; the sample as a whole holds those more often.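 Single-dose data. Exposure time 48 hours. Values below 10 considered active.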 Values without a mark were called inactive. Activity calls are given as the source filed them.

Legend:
Assay in all cases: NCI-60 one-dose screen, 48 h (100 = growth as untreated, 0 = no growth, -100 = all killed)
Details in all cases: 10 µM unless noted
NCI-H23 lung = test system: NCI-H23 lung
NCI-H226 lung = test system: NCI-H226 lung
NCI-H322M lung = test system: NCI-H322M lung
HOP-62 NSCLC = test system: HOP-62 NSCLC
NCI-H460 lung = test system: NCI-H460 lung
HOP-92 NSCLC = test system: HOP-92 NSCLC
NCI-H522 lung = test system: NCI-H522 lung
A549/ATCC NSCLC = test system: A549/ATCC NSCLC
786-0 renal = test system: 786-0 renal
DU-145 prostate = test system: DU-145 prostate
K-562 leukemia = test system: K-562 leukemia
MALME-3M melanoma = test system: MALME-3M melanoma
MDA-MB-231 breast = test system: MDA-MB-231 breast
RXF 393 renal = test system: RXF 393 renal
SF-268 CNS = test system: SF-268 CNS
SF-295 CNS = test system: SF-295 CNS
SF-539 CNS = test system: SF-539 CNS
UACC-257 melanoma = test system: UACC-257 melanoma
M14 melanoma = test system: M14 melanoma

Compound	growth (NCI-H23 lung)	growth (NCI-H226 lung)	growth (NCI-H322M lung)	growth (HOP-62 NSCLC)	growth (NCI-H460 lung)	growth (HOP-92 NSCLC)	growth (NCI-H522 lung)	growth (A549/ATCC NSCLC)	growth (786-0 renal)	growth (DU-145 prostate)	growth (K-562 leukemia)	growth (MALME-3M melanoma)	growth (MDA-MB-231 breast)	growth (RXF 393 renal)	growth (SF-268 CNS)	growth (SF-295 CNS)	growth (SF-539 CNS)	growth (UACC-257 melanoma)	growth (M14 melanoma)
CCCCCCCCCCCCCCCCCCn1cc(COc2ccc(C=O)cc2)nn1	90.4%	102%	108%	104%	102%	135%	89%	91.2%	94.9%	92.4%	85.9%	106%	110%	113%	93.7%	98.7%	98.5%	109%	92.8%
Cc1ccc(Cl)cc1N1CCN(C(=O)[C@@H]2C[C@@H]2c2ccc(F)cc2)CC1	84.2%	73.6%	93%	100%	99.7%	74.9%	69.3%	77.7%	93.6%	114%	75.6%	95%	102%	103%	90.1%	88.9%	95.6%	95.4%	93.4%
COc1cc(-c2nc3occn3c2-c2ccnc(NCCCNS(=O)(=O)c3ccc(O)cc3)n2)ccc1F	92.6%	96.8%	113%	95%	102%	86.7%	72.4%	94.3%	122%	110%	80.6%	-7.42% (active)	67.1%	105%	110%	91.6%	110%	54.4%	26.2%
Nc1[nH]nc(Nc2ccccc2)c1-c1nc2ccccc2s1	24.2%	57.3%	37.6%	28.6%	5.94% (active)	-15.8% (active)	-44.6% (active)	20%	10.2%	27.8%	4.83% (active)	83.4%	-17% (active)	36.3%	31%	28.6%	55.1%	50.6%	6.41% (active)
CCc1c2c(nc3ccc(OCc4ccc(B5OC(C)(C)C(C)(C)O5)cc4)cc13)-c1cc3c(c(=O)n1C2)COC(=O)[C@]3(O)CC	-23.1% (active)	-44% (active)	6.44% (active)	-4.19% (active)	1.68% (active)	-9.71% (active)	3.47% (active)	10.8%	10.6%	3.05% (active)	19.8%	-6.1% (active)	34.2%	-25.7% (active)	5.96% (active)	5.44% (active)	-35.6% (active)	-9.18% (active)	2.91% (active)
COc1ccc(-c2ccc(-c3ccc(C(=N)N)cn3)o2)cc1Cl	69.3%	81.4%	77.2%	67.5%	0.593% (active)	36.4%	59.5%	21.2%	-6.3% (active)	46.5%	-40.3% (active)	5.7% (active)	4.25% (active)	56.6%	46.5%	73.6%	33%	77.1%	31.8%
COc1cc(CO)cc2cc3ccccc3nc12	97.3%	79.4%	115%	95.7%	105%	103%	96.8%	104%	97.8%	106%	90.7%	112%	101%	115%	100%	102%	102%	105%	105%
Cc1ccc(NC(=O)c2sc3nc(C)c(C(=O)c4ccccc4)cc3c2N)cc1	96.2%	99.9%	92.2%	90.7%	65.7%	80%	88.2%	44.1%	91.9%	95.4%	55.7%	87.6%	92%	98.8%	91.1%	73.1%	94.8%	94.9%	82.7%
